# Measured values taken from the supplement of paper PMC6992640.
# Tested on: UCD52 (cells of a triple-negative basal-like breast cancer xenograft)
# Test: cell viability of combination (% of vehicle); higher = less cytotoxic
# Settings: 1 µM; 72 h; partner dose: 10 nM
# Experimental: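 PDX cells were treated for 72 h with each drug at 1 µM plus afatinib (10 nM; 1 µM for WHIM30). Luciferase viability is expressed as percent of vehicle.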
row,Compound,cell viability of combination
1,CCc1oc2ccccc2c1C(=O)c1cc(Br)c(O)c(Br)c1 [Benzbromarone] + CN(C)C/C=C/C(=O)Nc1cc2c(Nc3ccc(F)c(Cl)c3)ncnc2cc1O[C@H]1CCOC1 [Afatinib],77.2
2,O=C(NN=Cc1ccc([N+](=O)[O-])o1)c1ccc(O)cc1 [Nifuroxazide] + CN(C)C/C=C/C(=O)Nc1cc2c(Nc3ccc(F)c(Cl)c3)ncnc2cc1O[C@H]1CCOC1 [Afatinib],79.4
3,CN(C)CCOc1ccc(C(=C(CCCl)c2ccccc2)c2ccccc2)cc1.O=C(O)CC(O)(CC(=O)O)C(=O)O [Toremifene Citrate] + CN(C)C/C=C/C(=O)Nc1cc2c(Nc3ccc(F)c(Cl)c3)ncnc2cc1O[C@H]1CCOC1 [Afatinib],77.4
4,Cc1cc(Nc2ncc(Cl)c(Nc3ccccc3S(=O)(=O)C(C)C)n2)c(OC(C)C)cc1C1CCNCC1 + CN(C)C/C=C/C(=O)Nc1cc2c(Nc3ccc(F)c(Cl)c3)ncnc2cc1O[C@H]1CCOC1 [Afatinib],28.7
5,O=C(O)CO.[NH2-].[NH2-].[Pt+2] [Nedaplatin] + CN(C)C/C=C/C(=O)Nc1cc2c(Nc3ccc(F)c(Cl)c3)ncnc2cc1O[C@H]1CCOC1 [Afatinib],82.6
6,COc1cccc2c1C(=O)c1c(O)c3c(c(O)c1C2=O)CC(O)(C(=O)CO)CC3OC1CC(N)C(O)C(C)O1.Cl (stereo not given) [Epirubicin HCl] + CN(C)C/C=C/C(=O)Nc1cc2c(Nc3ccc(F)c(Cl)c3)ncnc2cc1O[C@H]1CCOC1 [Afatinib],28
7,CCC(NC(=O)C(C)NC)C(=O)N1CC(O)CC1Cc1c(-c2[nH]c3cc(F)ccc3c2CC2CC(O)CN2C(=O)C(CC)NC(=O)C(C)NC)[nH]c2cc(F)ccc12 (stereo not given) + CN(C)C/C=C/C(=O)Nc1cc2c(Nc3ccc(F)c(Cl)c3)ncnc2cc1O[C@H]1CCOC1 [Afatinib],53.5
8,C=C1C(=CC=C2CCCC3(C)C2CCC3C(C)CCCC(C)(C)O)CC(O)CC1O (stereo not given) [Calcitriol] + CN(C)C/C=C/C(=O)Nc1cc2c(Nc3ccc(F)c(Cl)c3)ncnc2cc1O[C@H]1CCOC1 [Afatinib],43.3
9,CCCCc1oc2ccc(NS(C)(=O)=O)cc2c1C(=O)c1ccc(OCCCN(CCCC)CCCC)cc1.Cl [Dronedarone HCl] + CN(C)C/C=C/C(=O)Nc1cc2c(Nc3ccc(F)c(Cl)c3)ncnc2cc1O[C@H]1CCOC1 [Afatinib],63.6
10,CC(=O)C1(O)Cc2c(O)c3c(c(O)c2C(OC2CC(N)C(O)C(C)O2)C1)C(=O)c1ccccc1C3=O.Cl (stereo not given) [Idarubicin HCl] + CN(C)C/C=C/C(=O)Nc1cc2c(Nc3ccc(F)c(Cl)c3)ncnc2cc1O[C@H]1CCOC1 [Afatinib],24.3
11,CCOc1nc2cccc(C(=O)OC(C)OC(=O)OC3CCCCC3)c2n1Cc1ccc(-c2ccccc2-c2nn[nH]n2)cc1 (stereo not given) [Candesartan Cilexetil] + CN(C)C/C=C/C(=O)Nc1cc2c(Nc3ccc(F)c(Cl)c3)ncnc2cc1O[C@H]1CCOC1 [Afatinib],74.5
12,Cl.Clc1ccccc1CN1CCc2sccc2C1 [Ticlopidine HCl] + CN(C)C/C=C/C(=O)Nc1cc2c(Nc3ccc(F)c(Cl)c3)ncnc2cc1O[C@H]1CCOC1 [Afatinib],75.9
13,COc1cc2c(Oc3ccc4[nH]c(C)cc4c3F)ncnc2cc1OCCCN1CCCC1 [Cediranib (AZD217)] + CN(C)C/C=C/C(=O)Nc1cc2c(Nc3ccc(F)c(Cl)c3)ncnc2cc1O[C@H]1CCOC1 [Afatinib],24.5
14,C1=C\COCc2cc(ccc2OCCN2CCCC2)Nc2nccc(n2)-c2cccc(c2)COC/1 [Pacritinib] + CN(C)C/C=C/C(=O)Nc1cc2c(Nc3ccc(F)c(Cl)c3)ncnc2cc1O[C@H]1CCOC1 [Afatinib],47.9
15,COC(=O)c1ccc2c(c1)NC(=O)C2=C(Nc1ccc(N(C)C(=O)CN2CCN(C)CC2)cc1)c1ccccc1 [Nintedanib (BIBF 1120)] + CN(C)C/C=C/C(=O)Nc1cc2c(Nc3ccc(F)c(Cl)c3)ncnc2cc1O[C@H]1CCOC1 [Afatinib],19.6
16,O=C(c1ccc(F)c(F)c1Nc1ccc(I)cc1F)N1CC(O)(C2CCCCN2)C1 (stereo not given) [Cobimetinib] + CN(C)C/C=C/C(=O)Nc1cc2c(Nc3ccc(F)c(Cl)c3)ncnc2cc1O[C@H]1CCOC1 [Afatinib],36.5
17,CCCCCCCCOc1ccccc1C(=O)Nc1ccc(C(=O)OCC[N+](C)(CC)CC)cc1.[Br-] [Otilonium Bromide] + CN(C)C/C=C/C(=O)Nc1cc2c(Nc3ccc(F)c(Cl)c3)ncnc2cc1O[C@H]1CCOC1 [Afatinib],78.6
18,COCCOC(=O)C1=C(C)NC(C)=C(C(=O)OCC=Cc2ccccc2)C1c1cccc([N+](=O)[O-])c1 (stereo not given) [Cilnidipine] + CN(C)C/C=C/C(=O)Nc1cc2c(Nc3ccc(F)c(Cl)c3)ncnc2cc1O[C@H]1CCOC1 [Afatinib],70.6
19,CS(=O)(=O)O.Cc1c(O)cccc1C(=O)NC(CSc1ccccc1)C(O)CN1CC2CCCCC2CC1C(=O)NC(C)(C)C (stereo not given) [Nelfinavir Mesylate] + CN(C)C/C=C/C(=O)Nc1cc2c(Nc3ccc(F)c(Cl)c3)ncnc2cc1O[C@H]1CCOC1 [Afatinib],47.9
20,Clc1ccc(C(Cn2ccnc2)OCc2c(Cl)cccc2Cl)c(Cl)c1.O=[N+]([O-])O (stereo not given) [Isoconazole nitrate] + CN(C)C/C=C/C(=O)Nc1cc2c(Nc3ccc(F)c(Cl)c3)ncnc2cc1O[C@H]1CCOC1 [Afatinib],78.3

row,Compound,cell viability of combination
1,COC(=O)C12CCC(C)(C)CC1C1C(=O)C=C3C4(C)C=C(C#N)C(=O)C(C)(C)C4CCC3(C)C1(C)CC2 (stereo not given) [Bardoxolone methyl] + CN(C)C/C=C/C(=O)Nc1cc2c(Nc3ccc(F)c(Cl)c3)ncnc2cc1O[C@H]1CCOC1 [Afatinib],47.9
2,CCOc1cc2ncc(C#N)c(Nc3ccc(OCc4ccccn4)c(Cl)c3)c2cc1NC(=O)C=CCN(C)C [Neratinib (HKI-272)] + CN(C)C/C=C/C(=O)Nc1cc2c(Nc3ccc(F)c(Cl)c3)ncnc2cc1O[C@H]1CCOC1 [Afatinib],50.9
3,CC1=CC(=O)c2ccccc2C1=O [Menadione] + CN(C)C/C=C/C(=O)Nc1cc2c(Nc3ccc(F)c(Cl)c3)ncnc2cc1O[C@H]1CCOC1 [Afatinib],74.6
4,CC(O)C(=O)O.CCOc1ccc2nc3cc(N)ccc3c(N)c2c1.O [Ethacridine lactate monohydrate] + CN(C)C/C=C/C(=O)Nc1cc2c(Nc3ccc(F)c(Cl)c3)ncnc2cc1O[C@H]1CCOC1 [Afatinib],70.5
5,CO[C@H]1C[C@@H]2CC[C@@H](C)[C@@](O)(O2)C(=O)C(=O)N2CCCC[C@H]2C(=O)O[C@H]([C@H](C)C[C@@H]2CC[C@@H](O)[C@H](OC)C2)CC(=O)[C@H](C)/C=C(\C)[C@@H](O)[C@@H](OC)C(=O)[C@H](C)C[C@H](C)/C=C/C=C/C=C/1C [Rapamycin (Sirolimus)] + CN(C)C/C=C/C(=O)Nc1cc2c(Nc3ccc(F)c(Cl)c3)ncnc2cc1O[C@H]1CCOC1 [Afatinib],42.5
6,COc1cccc2c1C(=O)c1c(O)c3c(c(O)c1C2=O)CC(O)(C(=O)CO)CC3OC1CC(N)C(O)C(C)O1 (stereo not given) [Doxorubicin] + CN(C)C/C=C/C(=O)Nc1cc2c(Nc3ccc(F)c(Cl)c3)ncnc2cc1O[C@H]1CCOC1 [Afatinib],28.5
7,Br.Cc1ccc(Sc2ccccc2N2CCNCC2)c(C)c1 + CN(C)C/C=C/C(=O)Nc1cc2c(Nc3ccc(F)c(Cl)c3)ncnc2cc1O[C@H]1CCOC1 [Afatinib],55.4
8,Cc1nc(NC(=O)N2CCCC2C(N)=O)sc1-c1ccnc(C(C)(C)C(F)(F)F)c1 (stereo not given) + CN(C)C/C=C/C(=O)Nc1cc2c(Nc3ccc(F)c(Cl)c3)ncnc2cc1O[C@H]1CCOC1 [Afatinib],43.4
9,Cl.Fc1ccc(C2CCNCC2COc2ccc3c(c2)OCO3)cc1 (stereo not given) [Paroxetine HCl] + CN(C)C/C=C/C(=O)Nc1cc2c(Nc3ccc(F)c(Cl)c3)ncnc2cc1O[C@H]1CCOC1 [Afatinib],60.4
10,COc1ccc(C[C@H](N)C(=O)N[C@@H]2[C@H](O)[C@H](n3cnc4c(N(C)C)ncnc43)O[C@@H]2CO)cc1.Cl.Cl [Puromycin dihydrochloride] + CN(C)C/C=C/C(=O)Nc1cc2c(Nc3ccc(F)c(Cl)c3)ncnc2cc1O[C@H]1CCOC1 [Afatinib],18.2
11,Cc1ccc(C(=O)N(CCCN)C(c2nc3cc(Cl)ccc3c(=O)n2Cc2ccccc2)C(C)C)cc1 (stereo not given) + CN(C)C/C=C/C(=O)Nc1cc2c(Nc3ccc(F)c(Cl)c3)ncnc2cc1O[C@H]1CCOC1 [Afatinib],36
12,CCN(CC)CCCC(C)Nc1ccnc2cc(Cl)ccc12.O=P(O)(O)O.O=P(O)(O)O (stereo not given) [Chloroquine diphosphate] + CN(C)C/C=C/C(=O)Nc1cc2c(Nc3ccc(F)c(Cl)c3)ncnc2cc1O[C@H]1CCOC1 [Afatinib],48.5
13,CC(O)C(=O)O.CC(O)C(=O)O.CN1CCN(c2ccc3c(c2)NC(=C2C(=O)N=c4cccc(F)c4=C2N)N3)CC1 [Dovitinib Dilactic acid] + CN(C)C/C=C/C(=O)Nc1cc2c(Nc3ccc(F)c(Cl)c3)ncnc2cc1O[C@H]1CCOC1 [Afatinib],56.7
14,CCN(CC)CCNC(=O)c1c(C)[nH]c(C=C2C(=O)Nc3ccc(F)cc32)c1C [Sunitinib] + CN(C)C/C=C/C(=O)Nc1cc2c(Nc3ccc(F)c(Cl)c3)ncnc2cc1O[C@H]1CCOC1 [Afatinib],50.4
15,C=C1C(=CC=C2CCCC3(C)C2CCC3C(C)CCCC(C)C)CC(O)CC1O (stereo not given) [Alfacalcidol] + CN(C)C/C=C/C(=O)Nc1cc2c(Nc3ccc(F)c(Cl)c3)ncnc2cc1O[C@H]1CCOC1 [Afatinib],50
16,CNCCCC12CCC(c3ccccc31)c1ccccc12.Cl [Maprotiline HCl] + CN(C)C/C=C/C(=O)Nc1cc2c(Nc3ccc(F)c(Cl)c3)ncnc2cc1O[C@H]1CCOC1 [Afatinib],61.4
17,CC1CC(=O)NN=C1c1ccc(NN=C(C#N)C#N)cc1 (stereo not given) [Levosimendan] + CN(C)C/C=C/C(=O)Nc1cc2c(Nc3ccc(F)c(Cl)c3)ncnc2cc1O[C@H]1CCOC1 [Afatinib],75
18,CNCCC(Oc1cccc2ccccc12)c1cccs1.Cl (stereo not given) [Duloxetine HCl] + CN(C)C/C=C/C(=O)Nc1cc2c(Nc3ccc(F)c(Cl)c3)ncnc2cc1O[C@H]1CCOC1 [Afatinib],59.8
19,C[C@H]1O[C@@H](O[C@H]2[C@@H](O)C[C@H](O[C@H]3[C@@H](O)C[C@H](O[C@H]4CC[C@@]5(C)[C@H](CC[C@@H]6[C@@H]5C[C@@H](O)[C@]5(C)[C@@H](C7=CC(=O)OC7)CC[C@]65O)C4)O[C@@H]3C)O[C@@H]2C)C[C@H](O)[C@@H]1O [Digoxin] + CN(C)C/C=C/C(=O)Nc1cc2c(Nc3ccc(F)c(Cl)c3)ncnc2cc1O[C@H]1CCOC1 [Afatinib],19.5
20,O=C(O)c1cc(O)c(O)c(O)c1 [Gallic acid] + CN(C)C/C=C/C(=O)Nc1cc2c(Nc3ccc(F)c(Cl)c3)ncnc2cc1O[C@H]1CCOC1 [Afatinib],73.6
